Screening data deposited in PubChem BioAssay by several laboratories.
Compounds with a hit are over-represented: about 6.7% of the library has one in this group of screens.
Bead autofluor: compound fluorescence in toxin protease inhibitor counterscreen | compound autofluorescence counterscreen, microsphere flow cytometry; active compounds read high | fluorescence intensity (no concentration beside the values) | 3.1% of 360,000 active; in the data active = fluorescence intensity above about 16000; inconclusive = no clear call, values can overlap the other calls
BoNT A protease: BoNT A light chain protease inhibition; 0.17% of 360,000 active; multiplex microsphere protease substrate cleavage, flow cytometry; inhibition, % at 10 µM; AID 588499
Anthrax LF prot: anthrax lethal factor protease inhibition. 0.12% of 360,000 active. inhibition, % at 10 µM. P15917. AID 588501. multiplex microsphere protease cleavage assay, LF
Mtb FBA inh: inhibits M. tuberculosis FBA enzyme | P9WQA3 | purified M. tuberculosis FBA, fluorescence read-out | inhibition, % at 1 µM | 2.3% of 360,000 active; in the data active = inhibition above about 27%
Target sequence (P9WQA3 whole entry, looked up): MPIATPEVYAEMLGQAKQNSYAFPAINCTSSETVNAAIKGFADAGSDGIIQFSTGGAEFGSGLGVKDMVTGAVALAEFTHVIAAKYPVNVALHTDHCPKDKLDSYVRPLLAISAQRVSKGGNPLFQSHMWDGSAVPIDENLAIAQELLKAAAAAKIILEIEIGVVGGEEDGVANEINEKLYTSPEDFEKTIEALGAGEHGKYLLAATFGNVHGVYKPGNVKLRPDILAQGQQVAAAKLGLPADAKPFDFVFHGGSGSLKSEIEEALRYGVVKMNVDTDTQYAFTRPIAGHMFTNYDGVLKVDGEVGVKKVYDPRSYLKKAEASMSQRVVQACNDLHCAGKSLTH
BoNT F protease: BoNT F light chain protease inhibition; Multiplex microsphere protease cleavage assay, flow cytometry; inhibition, % at 10 µM; 0.22% of 360,000 active; AID 588497; in the data active = inhibition above about 35%, passing the limit was not always enough; inconclusive = no clear call, values can overlap the other calls
GDH-TPI inh: counter-screen for M. tuberculosis FBA inhibitors: GDH-TPI coupled enzymes. 1.2% of 360,000 active. GDH-TPI coupled enzyme counterscreen, NADH absorbance. inhibition, % at 4.8 µM; in the data active = inhibition above about 30%
A number is an active result. Rule as the data show it, unless noted: active = inhibition above about 30%; inconclusive = no clear call, values can overlap the other calls; inactive = below that.

What do the screens show for `N#CCSc1nc2cc(C(=O)N3CCCC3)ccc2c(=O)n1Cc1ccccc1`?
Bead autofluor: inactive; BoNT A protease: inactive; Anthrax LF prot: inactive; Mtb FBA inh: inactive; BoNT F protease: inactive; GDH-TPI inh: inactive

What do the screens show for `Cc1c(N2C(=O)CS/C2=N\N=C\c2ccccc2O)c(=O)n(-c2ccccc2)n1C`?
Bead autofluor: 16255; BoNT A protease: inconclusive; Anthrax LF prot: inactive; Mtb FBA inh: inactive; BoNT F protease: inactive; GDH-TPI inh: 32

Results for COc1cccc(-c2cc(C(=O)Nc3cc(C)on3)no2)c1 ?
Bead autofluor: 22051; BoNT A protease: inactive; Anthrax LF prot: inactive; Mtb FBA inh: inactive; BoNT F protease: inactive; GDH-TPI inh: inactive

How did O=C(O)/C=C/C(=O)Nc1ccccc1SC(F)(F)C(F)(F)C(F)(F)F do in these assays?
Bead autofluor: inactive; BoNT A protease: inactive; Anthrax LF prot: inactive; Mtb FBA inh: inactive; BoNT F protease: inactive; GDH-TPI inh: inactive

Results for O=C1C(Cc2ccccc2)Nc2ncnc(N3CCCCC3)c2N1Cc1ccc(Br)cc1 (stereo not drawn) ?
Bead autofluor: inactive; BoNT A protease: inactive; Anthrax LF prot: inactive; Mtb FBA inh: inactive; BoNT F protease: inactive; GDH-TPI inh: inactive

How did O=C(COC(=O)CC12CC3CC(CC(C3)C1)C2)Nc1ncc(Cl)cc1Cl do in these assays?
Bead autofluor: 24856; BoNT A protease: inactive; Anthrax LF prot: inactive; Mtb FBA inh: inactive; BoNT F protease: inactive; GDH-TPI inh: inactive

How did CC1(C)CC(=O)C(C(C2=C(O)CC(C)(C)CC2=O)c2cccc(O)c2)C(=O)C1 (stereo not drawn) do in these assays?
Bead autofluor: 20599; BoNT A protease: inconclusive; Anthrax LF prot: inactive; Mtb FBA inh: inactive; BoNT F protease: inactive; GDH-TPI inh: inactive

What do the screens show for `Cc1ccc(NC(=O)Cn2nnc(C(=O)NCc3ccco3)c2N)cc1`?
Bead autofluor: inactive; BoNT A protease: inactive; Anthrax LF prot: inactive; Mtb FBA inh: inactive; BoNT F protease: inactive; GDH-TPI inh: inactive

Results for COC(=O)CNC(=O)c1ccc(NS(=O)(=O)c2cc([N+](=O)[O-])ccc2Cl)cc1 ?
Bead autofluor: inactive; BoNT A protease: inactive; Anthrax LF prot: inactive; Mtb FBA inh: inactive; BoNT F protease: inactive; GDH-TPI inh: inactive

Results for Cn1c(=O)c2cc(NC(=O)NCc3ccccc3)ccc2n1Cc1cccc(C(F)(F)F)c1 ?
Bead autofluor: inactive; BoNT A protease: inactive; Anthrax LF prot: inactive; Mtb FBA inh: 138; BoNT F protease: inactive; GDH-TPI inh: inactive

What do the screens show for `COc1cccc(OC)c1C(=O)N1CCOCC1`?
Bead autofluor: 22982; BoNT A protease: inconclusive; Anthrax LF prot: inactive; Mtb FBA inh: inactive; BoNT F protease: inactive; GDH-TPI inh: inactive

How did Nc1nc(-c2ccccc2)cn1N do in these assays?
Bead autofluor: inactive; BoNT A protease: inactive; Anthrax LF prot: inactive; Mtb FBA inh: inactive; BoNT F protease: inactive; GDH-TPI inh: inactive

Results for CCS(=O)(=O)N1CCC(C(=O)NCc2ccc3c(c2)OCO3)CC1 ?
Bead autofluor: inactive; BoNT A protease: inactive; Anthrax LF prot: inactive; Mtb FBA inh: inactive; BoNT F protease: inactive; GDH-TPI inh: inactive

Results for CCOC(=O)c1sc(=S)n(CC)c1NC(=O)C1CC1 ?
Bead autofluor: inactive; BoNT A protease: inactive; Anthrax LF prot: inactive; Mtb FBA inh: inactive; BoNT F protease: inactive; GDH-TPI inh: 35.1

How did CC(C)C(=O)Nc1cccc(C(=O)NCCc2ccc(S(N)(=O)=O)cc2)c1 do in these assays?
Bead autofluor: 20300; BoNT A protease: inconclusive; Anthrax LF prot: inactive; Mtb FBA inh: inactive; BoNT F protease: inactive; GDH-TPI inh: inactive

What do the screens show for `Cc1ccc(-c2nnc(Nc3ccc(C(=O)N(C)C)cc3)c3ccccc23)cc1S(=O)(=O)NC(C)(C)CO`?
Mtb FBA inh: inactive; GDH-TPI inh: 37

Results for Cc1ccccc1NC(=O)CN1CCC(NC(=O)Nc2ccccc2)CC1 ?
Bead autofluor: inactive; BoNT A protease: inactive; Anthrax LF prot: inactive; Mtb FBA inh: inactive; BoNT F protease: inactive; GDH-TPI inh: inactive

How did NC(=S)N/N=C1\CC(c2ccc3c(c2)OCCCO3)Oc2ccc(F)cc21 (stereo not drawn) do in these assays?
Bead autofluor: inconclusive; BoNT A protease: inactive; Anthrax LF prot: inactive; Mtb FBA inh: inactive; BoNT F protease: inconclusive; GDH-TPI inh: 45

What do the screens show for `O=C(c1ccc(CS(=O)(=O)c2c(Cl)cccc2Cl)o1)N1CCN(c2ccccn2)CC1`?
Bead autofluor: inactive; BoNT A protease: inactive; Anthrax LF prot: inactive; Mtb FBA inh: inactive; BoNT F protease: inactive; GDH-TPI inh: inactive

What do the screens show for `CC(=O)Nc1c(C#N)c(-c2ccccc2)c(C#N)c(=O)n1-c1ccc(C)cc1`?
Bead autofluor: inactive; BoNT A protease: inactive; Anthrax LF prot: inactive; Mtb FBA inh: inactive; BoNT F protease: inactive; GDH-TPI inh: 33

What do the screens show for `C/C(=N/NC(=O)c1ccco1)c1ccc(Br)s1`?
Bead autofluor: inactive; BoNT A protease: inactive; Anthrax LF prot: inactive; Mtb FBA inh: inactive; BoNT F protease: inactive; GDH-TPI inh: 43.0

Results for CC(C)(C)NC(=O)CN(C(=O)C(=O)Nc1ccc2c(c1)OCCO2)C1CCCC1 ?
Bead autofluor: inactive; BoNT A protease: inactive; Anthrax LF prot: inactive; Mtb FBA inh: inactive; BoNT F protease: inactive; GDH-TPI inh: inactive

What do the screens show for `CCN1CCN(C(=O)CCCCCn2c(=O)[nH]c3cc(C(=O)OC)ccc3c2=O)CC1`?
Bead autofluor: inactive; BoNT A protease: inactive; Anthrax LF prot: inactive; Mtb FBA inh: inactive; BoNT F protease: inactive; GDH-TPI inh: inactive

What do the screens show for `CSc1nnc(-c2cccs2)n1-c1ccccc1`?
Bead autofluor: 20664; BoNT A protease: inactive; Anthrax LF prot: inactive; Mtb FBA inh: inactive; BoNT F protease: inactive; GDH-TPI inh: inactive

How did CCC(=O)Nc1cc(Cl)ccc1C(=O)O do in these assays?
Bead autofluor: 19235; BoNT A protease: inconclusive; Anthrax LF prot: inactive; Mtb FBA inh: inactive; BoNT F protease: inactive; GDH-TPI inh: inactive

Results for COC(=O)c1c(NC(=O)c2ccccc2)sc2c1CC(C)(C)NC2(C)C ?
Bead autofluor: inactive; BoNT A protease: inactive; Anthrax LF prot: inactive; Mtb FBA inh: inactive; BoNT F protease: inactive; GDH-TPI inh: inactive

Results for COc1nc(N)c(S(=O)(=O)c2ccc(C)cc2)cc1C#N ?
Bead autofluor: 19122; BoNT A protease: inactive; Anthrax LF prot: inactive; Mtb FBA inh: inactive; BoNT F protease: inactive; GDH-TPI inh: inactive

Results for C=CCn1c(N)c(C(=O)Nc2cccc(C)c2)c2nc3ccccc3nc21 ?
Bead autofluor: inactive; BoNT A protease: inactive; Anthrax LF prot: inactive; Mtb FBA inh: inactive; BoNT F protease: inactive; GDH-TPI inh: inactive

What do the screens show for `CC(=O)Cc1ccccc1OCC(=O)O`?
Bead autofluor: 16749; BoNT A protease: inactive; Anthrax LF prot: inactive; Mtb FBA inh: inactive; BoNT F protease: inactive; GDH-TPI inh: inactive

What do the screens show for `O=C(NC1CCCCC1)C(c1ccco1)N(C(=O)c1csnn1)C1CCCC1` (stereo not drawn)?
Bead autofluor: 22986; BoNT A protease: inactive; Anthrax LF prot: inactive; Mtb FBA inh: inactive; BoNT F protease: inactive; GDH-TPI inh: inactive

Results for Cc1ccc(S(=O)(=O)N2CCN(S(=O)(=O)N3CCOCC3)CC2)cc1C ?
Bead autofluor: 16305; BoNT A protease: inactive; Anthrax LF prot: inactive; Mtb FBA inh: inactive; BoNT F protease: inactive; GDH-TPI inh: inactive

Results for C/C(=N\NS(=O)(=O)c1ccc(Cl)c([N+](=O)[O-])c1)c1ccc(C)o1 ?
Bead autofluor: inactive; BoNT A protease: inactive; Anthrax LF prot: inactive; Mtb FBA inh: inactive; BoNT F protease: inactive; GDH-TPI inh: inactive
